Where “and” joins values, the source holds several entries; their conditions need not be identical. Equal values may be shown once. More than one record can exist for a structure, and the calls need not agree. Calls of active or inactive are those of the source.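 The calls were made as follows, unless noted: active = inhibition at or above 50% relative to wild type and mutant plate controls; inactive = inhibition below 50%.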
Experiments:
[1] = inhibitors of TNFa-induced NFkB p65 translocation, primary screen, imaging, HUVEC, MLSMR starter and 10KST1 sets (AID 438;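 active = inhibition above 20% together with a positive visual image hit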;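 also: compound added about 3h40 before a 20 min TNFalpha stimulation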;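 as to inhibition: signal is the nuclear over cytoplasmic p65 intensity ratio per well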); conditions: HUVEC TNFa-induced p65 nuclear translocation; cell count: measured here: nuclei count (cytotoxicity indicator), at 2.08 µM; inhibition: at 2 µM, stronger effect = higher value, 0% TNFa-plus-vehicle, 100% no-TNFa wells
[2] = reduction of polyQ htt aggregates in cells – imaging, exon1htt(103Q)mCFP cells, high-content imaging, primary screen (AID 483;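 active = visual image review flags a hit and inhibition of aggregation exceeds 20%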;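 also: compound exposure lasted 3 days before fixation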;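 as to nuclei count: percent of the per-plate median nuclei count of sample wells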); conditions: exon1htt(103Q)mCFP cell line, aggregate imaging, at 2 µM; inhibition of aggregation: stronger effect = higher value; nuclei count: measured here: cell count, toxicity
[3] = endothelial E-selectin expression blockers – imaging, HUVEC, immunofluorescence, MLSMR starter and 10KST1 sets, primary screen (AID 487;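 active = visually confirmed hit in the image check and inhibition above 20%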;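 as to inhibition: signal is fraction of cell area covered by stained E-selectin grains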;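 as to nuclei count: 100% = median nuclei count of all wells on the same plate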); conditions: HUVEC TNFalpha-induced E-selectin immunofluorescence imaging, at 2 µM; inhibition: stronger effect = higher value; nuclei count: measured here: cell number, toxicity
[4] = Primary imaging screen for DUSP6 inhibitors that restore phospho-Erk in transfected HeLa cells, chemical complementation (AID 609;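 active = compounds giving at least 50% inhibition in the cell-based MKP-3 phosphatase rescue imaging test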;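 as to inhibition: phospho-Erk level distribution per well compared with pooled transfected vehicle control wells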); conditions: HeLa MKP-3 transfected, phospho-Erk imaging KS statistic, at 10 µM, cells stimulated with TPA for 15 min
[5] = biological target: Dual specificity protein phosphatase 6 (Homo sapiens) (UniProt Q16828); experiment: as above; conditions: HeLa MKP-3 transfected, phospho-Erk imaging KS statistic; at 10 µM; stronger effect = higher value; cells stimulated with TPA for 15 min
Sequence of Dual specificity protein phosphatase 6 (Homo sapiens) (Q16828 whole entry, looked up): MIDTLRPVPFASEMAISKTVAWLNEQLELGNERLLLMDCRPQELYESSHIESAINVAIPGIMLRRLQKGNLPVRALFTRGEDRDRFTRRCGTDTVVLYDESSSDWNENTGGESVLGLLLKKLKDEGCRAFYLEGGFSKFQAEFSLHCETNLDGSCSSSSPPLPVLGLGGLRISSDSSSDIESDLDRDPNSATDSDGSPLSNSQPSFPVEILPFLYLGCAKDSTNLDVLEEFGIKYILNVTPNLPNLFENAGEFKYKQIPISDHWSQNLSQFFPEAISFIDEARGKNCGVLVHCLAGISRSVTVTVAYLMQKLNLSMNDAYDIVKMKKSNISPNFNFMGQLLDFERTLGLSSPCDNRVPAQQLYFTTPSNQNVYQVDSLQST

[6] = biological target: Voltage-gated potassium channel subunit beta-2 (Rattus norvegicus) (UniProt P62483); experiment: inhibitors of rat Kvbeta2 reductase activity – biochemical, NADPH fluorescence, primary screen (AID 622;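 active = fluorescence slope higher than the sample average by over 3 SD, cut at about -0.22 in these data, passing the limit was not always enough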;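 also: slope of raw intensity against log time taken from 70 to 1610 s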); conditions: recombinant KvBeta, 4-cyanobenzaldehyde reduction, at 10 µM, stronger effect = higher value
Sequence of Voltage-gated potassium channel subunit beta-2 (Rattus norvegicus) (P62483 whole entry, looked up): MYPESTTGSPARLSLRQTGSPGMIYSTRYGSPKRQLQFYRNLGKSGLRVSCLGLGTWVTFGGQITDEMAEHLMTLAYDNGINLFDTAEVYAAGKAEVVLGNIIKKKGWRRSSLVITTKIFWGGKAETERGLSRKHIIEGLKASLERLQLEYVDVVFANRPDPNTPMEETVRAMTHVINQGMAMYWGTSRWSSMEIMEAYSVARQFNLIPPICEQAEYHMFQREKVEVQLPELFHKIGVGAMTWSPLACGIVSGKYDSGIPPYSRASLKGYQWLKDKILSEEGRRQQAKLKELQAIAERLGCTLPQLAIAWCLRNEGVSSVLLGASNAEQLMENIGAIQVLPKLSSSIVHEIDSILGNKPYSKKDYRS

[7] = biological target: Voltage-gated potassium channel subunit beta-2 (Rattus norvegicus) (UniProt P62483); experiment: enhancers of rat Kvbeta2 NADPH turnover – biochemical, NADPH fluorescence, primary screen (AID 623;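 active = NADPH fluorescence slope more negative than the mean of all samples by about 3 SD, 99.7% confidence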;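 also: fluorescence intensity change per second fitted from 20 to 320 s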); conditions: Recombinant KvBeta, NADPH fluorescence decrease slope, 10 min; at 10 µM; stronger effect = lower value
[8] = biological target: Alpha-2C adrenergic receptor (Homo sapiens) (UniProt P18825); experiment: compounds altering alpha2C-coupled GIRK flux – cell-based, HEK293 alpha2C/GIRK1/2, thallium flux, primary screen (AID 624;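 active = fluorescence slope after compound addition differing from the mean of all screened samples at 99.7% confidence, in either direction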;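 also: slope of fluorescence ratio to pre-addition baseline per second over 15 to 24 s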); conditions: thallium flux BTC fluorescence, at 10 µM, actives lie on both sides
Sequence of Alpha-2C adrenergic receptor (Homo sapiens) (P18825 whole entry, looked up): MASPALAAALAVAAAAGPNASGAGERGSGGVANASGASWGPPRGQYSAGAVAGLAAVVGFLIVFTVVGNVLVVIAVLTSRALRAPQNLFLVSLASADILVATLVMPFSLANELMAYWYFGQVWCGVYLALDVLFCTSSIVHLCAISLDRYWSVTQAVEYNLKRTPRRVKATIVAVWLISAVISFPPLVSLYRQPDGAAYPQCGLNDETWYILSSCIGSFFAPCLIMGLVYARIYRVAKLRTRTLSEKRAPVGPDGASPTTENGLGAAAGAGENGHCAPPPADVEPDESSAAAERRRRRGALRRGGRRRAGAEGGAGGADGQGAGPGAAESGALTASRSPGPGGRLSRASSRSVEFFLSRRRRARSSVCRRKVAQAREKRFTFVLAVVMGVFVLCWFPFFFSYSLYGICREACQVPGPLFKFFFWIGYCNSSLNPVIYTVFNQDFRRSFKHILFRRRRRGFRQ

[9] = inhibitors of larval lipid processing in zebrafish, primary screen, whole organism, PED6 fluorescence, gall bladder and intestine (AID 686;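 active = a full or partial loss of lipid-probe fluorescence in the fish gall bladder, intestine or both, judged by eye; inactive = no fluorescence loss, or compound toxic to the fish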;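 also: larvae 5 to 7 days old with five fish per well; signal comes from phospholipase A2 cleavage of quenched PED6 carried via bile; overnight exposure to compound and PED6 before scoring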); conditions: Zebrafish larvae PED6 lipid processing, fluorescence scoring; screened at 20 µM (by protocol)
[10] = loss of swimming-algae plug formation – whole organism, Chlamydomonas reinhardtii, WT vs cilia-less mutant, absorbance, 96-well, primary screen (AID 463189); conditions: Chlamydomonas reinhardtii gravitaxis, OD600 absorbance, 2 days; at 10 µM; stronger effect = higher value;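 also: 0% = wild type cc124 cells in DMSO and 100% = ciliumless bld1 mutant cells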
[11] = blockers of RIG-like receptor reporter activation – cell-based, Sendai virus stimulus, luciferase, 10K MLSCN set, TLR/RLR signaling modifier project, primary screen (AID 602276;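 active = inhibition at or above 50% at 10 µM; inactive = inhibition below 50%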;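 also: firefly luciferase from ISG56 promoter only with Renilla not read in this screen; 0% = Sendai virus plus DMSO and 100% = medium plus DMSO without virus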); conditions: HEK293 RL24 IRF3 luciferase reporter, at 10 µM, stronger effect = higher value
[12] = TLR3 IRF3 reporter activation blockers – cell-based, poly I:C stimulus, luciferase, 10K MLSCN set, primary screen (AID 602277;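 active = inhibition of the reporter signal at or above 50%; inactive = inhibition below 50%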); conditions: HEK293-TLR3 RL24 IRF3 luciferase reporter, at 10 µM, stronger effect = higher value
[13] = measured here: cell density z-score
[14] = measured here: nuclear c-Myc green intensity z-score
[15] = measured here: nuclear pErk red intensity z-score, stronger effect = higher value

SMILES | cell count [1] | inhibition [1] | inhibition of aggregation [2] | nuclei count [2] [%] | inhibition [3] | nuclei count [3] [%] | z-score [4, 13] | z-score [4, 14] | z-score [4, 15] | inhibition [5] | fluorescence slope [6] | NADPH fluorescence slope [7] | slope [8] | outcome [9] | inhibition [10] | inhibition [11] | inhibition [12]
Cc1ccc(C2/C(=C(/O)c3cnn(-c4ccccc4)c3C)C(=O)C(=O)N2CCN2CCOCC2)o1 (stereo not given) | 520 | -2.8% (inactive) | 10.2% (inactive) | 100 | -56.6% (inactive) | 126 | -0.925 | 1.9 | -0.672 | -10.5% (inactive) | -0.531 (inactive) | -4.5e-05 (inactive) | 0.00497 (inactive) | inactive | -18.9% (inactive) | -28.4% (inactive) | -75.5% (inactive)
CCOc1nc(SCCOc2ccccc2)nc(N(C)C)n1 | 397 | -7.1% (inactive) | 4.3% (inactive) | 54 | -68.5% (inactive) | 113 | 0.798 | -0.437 | -0.913 | 22.8% (inactive) | -0.395 (inactive) | 1.4e-05 (inactive) | 0.00398 (inactive) | inactive | 28.4% (inactive) | 0.0705% (inactive) | -11.2% (inactive)
COC(=O)Nc1nc2ccc(Sc3ccccc3)cc2[nH]1 | 678 | 4.6% (inactive) | 9.4% (inactive) | 103 | -3.1% (inactive) | 76.4 | -0.13 | 0.104 | -0.162 | -5.24% (inactive) | -0.475 (inactive) | -5.5e-05 (inactive) | 0.00514 (inactive) | inactive | -5.89% (inactive) | 43% (inactive) | -12.9% (inactive)
COCCc1ccc(OCC(O)CNC(C)C)cc1 (stereo not given) | 534 | 1.4% (inactive) | -4.4% (inactive) | 85.7 | -71.5% (inactive) | 108 | -1.75 | 1.07 | 0.0458 | 8% (inactive) | -0.46 (inactive) | -3.7e-05 (inactive) | 0.00577 (inactive) | inactive | -6.24% (inactive) and 33.7% (inactive) | 15.3% (inactive) | 32.2% (inactive)
NC(=O)c1cc(-c2ccccc2)nc(Oc2ccccc2)n1 | 472 | -18.1% (inactive) | 8.5% (inactive) | 99 | -13.2% (inactive) | 109 | -0.736 | -0.523 | 0.468 | 6.51% (inactive) | -0.53 (inactive) | -8.3e-05 (inactive) | 0.00808 (inactive) | inactive | -1.45% (inactive) | 13.4% (inactive) | 1.65% (inactive)
CC(O)Cn1cnc2c1c(=O)n(C)c(=O)n2C (stereo not given) | 541 | -7% (inactive) | 11.8% (inactive) | 99.1 | -13.1% (inactive) | 128 | 1.09 | -0.569 | -0.416 | 15.3% (inactive) | -0.45 (inactive) | -7.7e-05 (inactive) | 0.00504 (inactive) | inactive | 23.2% (inactive) | 12% (inactive) | 29.4% (inactive)
OC(CCN1CCCCC1)(c1ccccc1)c1ccccc1 | 674 | -1.6% (inactive) | -18% (inactive) | 108 | -75.5% (inactive) | 114 | 0.144 | -1.15 | -0.931 | -0.493% (inactive) | -0.458 (inactive) | -3.9e-05 (inactive) | 0.00533 (inactive) | inactive | -6.75% (inactive) | 16.1% (inactive) | 48% (inactive)
CC(=O)OCC[N+](C)(C)C | 554 | -8.9% (inactive) | 10.6% (inactive) | 93.8 | -102% (inactive) | 102 | -0.918 | -0.674 | -0.99 | -0.493% (inactive) | -0.431 (inactive) | 1.1e-05 (inactive) | 0.0173 (active) | inactive | -4.51% (inactive) | 11.3% (inactive) | 31.5% (inactive)
O=C(O)c1ccccc1S | 650 | -5% (inactive) | 6.8% (inactive) | 96.1 | -76.8% (inactive) | 126 | 1.28 | 1.34 | -0.494 | 21.2% (inactive) | -0.435 (inactive) | -8.2e-05 (inactive) | 0.00404 (inactive) | inactive | -11% (inactive) | 6.85% (inactive) | 19% (inactive)
COC(=O)CCC(=O)CN | 462 | -0.2% (inactive) | 0.3% (inactive) | 95.2 | -32.6% (inactive) | 108 | -0.857 | 0.817 | -0.467 | 14.6% (inactive) | -0.446 (inactive) | -6.5e-05 (inactive) | 0.00417 (inactive) | inactive | -6.73% (inactive) | 5.54% (inactive) | 25.1% (inactive)
CN1CCC(=C2c3ccccc3CC(=O)c3sccc32)CC1 | 641 | 5.3% (inactive) | 5.4% (inactive) | 97.7 | -56.9% (inactive) | 126 | 2.91 | 0.175 | -2.59 | 10.2% (inactive) | -0.5 (inactive) | -6.2e-05 (inactive) | 0.00525 (inactive) | inactive | -11.3% (inactive) and 22.8% (inactive) | -1.65% (inactive) | 51.2% (active)
NC(N)=NS(=O)(=O)c1ccc(N)cc1 | 630 | 0.4% (inactive) | 9.4% (inactive) | 99.7 | -107% (inactive) | 136 | 0.695 | -0.407 | -0.348 | 14.6% (inactive) | -0.497 (inactive) | -7.4e-05 (inactive) | 0.00546 (inactive) | inactive | -2.06% (inactive) | 18.4% (inactive) | 34.4% (inactive)
CC(NCCC(c1ccccc1)c1ccccc1)c1ccccc1 (stereo not given) | 619 | -0.2% (inactive) | 22.8% (inactive) | 104 | -24.4% (inactive) | 113 | 1.32 | -0.571 | -1.03 | 13.3% (inactive) | -0.492 (inactive) | -8.5e-06 (inactive) | 0.00284 (inactive) | inactive | 59.1% (active) | 28.7% (inactive) | 22.8% (inactive)
CCCCn1cnc2c(c1=O)c1nc3ccccc3nc1n2Cc1ccc2c(c1)OCO2 | 588 | -2% (inactive) | -18.6% (inactive) | 101 | -78% (inactive) | 129 | 0.775 | -1.04 | -0.0661 | -4.7% (inactive) | -0.159 (inactive) | 1.1e-05 (inactive) | 0.00729 (inactive) | inactive | 10.8% (inactive) | 7.61% (inactive) | 1.84% (inactive)
CC1Cc2ccccc2N1NC(=O)c1ccc(Cl)c(S(N)(=O)=O)c1 (stereo not given) | 657 | -3.7% (inactive) | 4.2% (inactive) | 112 | -59.9% (inactive) | 121 | 0.724 | -0.336 | -0.652 | 21.2% (inactive) | -0.544 (inactive) | -5e-05 (inactive) | 0.0056 (inactive) | inactive | 18.3% (inactive) | -7.5% (inactive) | -10.9% (inactive)
Nc1nc(N)c2nc(-c3ccccc3)c(N)nc2n1 | 640 | -0.8% (inactive) | -9.9% (inactive) | 107 | -64.7% (inactive) | 133 | -0.982 | -0.143 | 2.15 | -11.9% (inactive) | -0.0137 (active) | -1.2e-05 (inactive) | 0.00479 (inactive) | inactive | 4.85% (inactive) and -8.55% (inactive) | 12.2% (inactive) | 34.5% (inactive)
CCSc1nc(N)c(C#N)c(-c2ccccc2Cl)c1C#N | 494 | -3.2% (inactive) | 25.1% (inactive) | 71.7 | -29% (inactive) | 107 | -2.31 | 3.1 | 0.136 | -5.89% (inactive) | -0.473 (inactive) | -0.000189 (inactive) | 0.00512 (inactive) | inactive | -6.34% (inactive) | -0.977% (inactive) | 7.05% (inactive)
CC(CN1c2ccccc2Sc2ccccc21)N(C)C (stereo not given) | 546 | 2.6% (inactive) | 6.8% (inactive) | 100 | -48.8% (inactive) | 109 | 2 | -0.736 | 0.272 | -0.828% (inactive) | -0.478 (inactive) | -1.7e-05 (inactive) | 0.0061 (inactive) | inactive | 91.5% (active) and 139% (active) | 5.11% (inactive) | 31% (inactive)
CCCCNc1cc(C(=O)O)cc(S(N)(=O)=O)c1Oc1ccccc1 | 603 | -16.6% (inactive) | -13.4% (inactive) | 110 | -136% (inactive) | 140 | 0.424 | 0.482 | -0.678 | 15.3% (inactive) | -0.47 (inactive) | -6.3e-05 (inactive) | 0.00446 (inactive) | inactive | 7.78% (inactive) and -7.14% (inactive) | 13.2% (inactive) | 38.2% (inactive)
CN1CCN(CCCN2c3ccccc3Sc3ccc(Cl)cc32)CC1 | 625 | -0.8% (inactive) | 6.1% (inactive) | 98.7 | -67.5% (inactive) | 115 | 0.0938 | 1.34 | 0.8 | 30.1% (inactive) | -0.449 (inactive) | 1.3e-05 (inactive) | 0.00441 (inactive) | inactive | 96.7% (active) and 24.7% (inactive) | 17.3% (inactive) | 22.7% (inactive)

Source: PubChem BioAssay
